{"source": "PubChem BioAssay (NCATS)", "note": "Records with an inconclusive call do not appear. The source made the active and inactive calls. Calls follow the shape of the dose curve; as a rule, active = well fitted inhibition curve with a large enough effect; inconclusive = small, poorly fitted or top-dose-only effect; inactive = no such curve, though single readings can be large or run the other way.", "data": [{"experiment": "qHTS assay for measurement of the activity of small molecule inhibitors on Zika virus induced Caspase-3 activity in human iPSC derived neural progenitor cells (hNPCs) (AID 1224857); also: % of control where 0% means no effect; nearly all actives have a fitted effect of over 65% in size", "details": "hNPCs ZIKV-induced caspase-3/7, Caspase-Glo luminescence, 6 h; series mostly up to 45.7 µM; activity change, negative = inhibition: at the top concentration", "method_in_brief": "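Cells were plated at 350 per well and grown 16 to 20 hours. Compound pretreatment lasted one hour, after which ZIKV (2 FFU/cell) was added for 6 hours. Percent inhibition was normalized between uninfected and infected controls.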", "values": [{"compound": "CC(=O)Oc1cccc(O)c1", "activity change, negative = inhibition": "-0.302% (inactive)"}, {"compound": "CC(=O)N(CC(O)CN(C(C)=O)c1c(I)c(C(=O)NCC(O)CO)c(I)c(C(=O)NCC(O)CO)c1I)c1c(I)c(C(=O)NCC(O)CO)c(I)c(C(=O)NCC(O)CO)c1I", "note": "(centres undefined)", "activity change, negative = inhibition": "15.3% (inactive)"}, {"compound": "CO[C@@]1(NC(=O)C(C(=O)O)c2ccc(O)cc2)C(=O)N2C(C(=O)O)=C(CSc3nnnn3C)CO[C@@H]21", "note": "(some centres undefined)", "activity change, negative = inhibition": "0.0171% (inactive)"}, {"compound": "COc1ccc2cc(CCC(C)=O)ccc2c1", "activity change, negative = inhibition": "2.92% (inactive)"}, {"compound": "CCCCCC(C)N", "note": "(centres undefined)", "activity change, negative = inhibition": "1.62% (inactive)"}, {"compound": "NS(=O)(=O)c1cc(-c2nn[nH]n2)c(NCc2cccs2)cc1Cl", "activity change, negative = inhibition": "-2.37% (inactive)"}, {"compound": "NC(=O)CCCCC1CCSS1", "note": "(centres undefined)", "activity change, negative = inhibition": "-2.12% (inactive)"}, {"compound": "Cc1ccsc1/C=C/C1=NCCCN1C", "activity change, negative = inhibition": "0.183% (inactive)"}, {"compound": "NC(=O)CC[C@@H](N)C(=O)O", "activity change, negative = inhibition": "-5.15% (inactive)"}, {"compound": "O=C(Cn1ccnc1[N+](=O)[O-])NCCO", "activity change, negative = inhibition": "-9.53% (inactive)"}, {"compound": "O=c1[nH]cnc2nc[nH]c12", "activity change, negative = inhibition": "-6.07% (inactive)"}, {"compound": "CC(=O)NS(=O)(=O)c1ccc(N)cc1", "activity change, negative = inhibition": "-9.26% (inactive)"}, {"compound": "O=C(O)CNC(=O)c1ccccc1I", "activity change, negative = inhibition": "-10.7% (inactive)"}, {"compound": "CC(N)CCCC(C)(C)O", "note": "(centres undefined)", "activity change, negative = inhibition": "-5.4% (inactive)"}, {"compound": "CC1CCN(CCCC(=O)c2ccc(F)cc2)CC1", "activity change, negative = inhibition": "5.67% (inactive)"}, {"compound": "CC(C)c1cc2c(cc1S(=O)(=O)O)[C@@]1(C)CCC[C@@](C)(C(=O)O)[C@@H]1CC2", "activity change, negative = inhibition": "1.82% (inactive)"}, {"compound": "NNc1nnc(NN)c2ccccc12", "activity change, negative = inhibition": "17.3% (inactive)"}, {"compound": "Cc1ccccc1N=Nc1ccc(N=Nc2c(O)ccc3ccccc23)c(C)c1", "activity change, negative = inhibition": "3.05% (inactive)"}, {"compound": "CC(=O)Oc1cccc(C)c1", "activity change, negative = inhibition": "6.36% (inactive)"}, {"compound": "CN1CCCN=C1COC(=O)C(O)(c1ccccc1)C1CCCCC1", "note": "(centres undefined)", "activity change, negative = inhibition": "27.7% (inactive)"}, {"compound": "COc1ccc(-c2cc(=O)c3c(O)cc(O[C@@H]4O[C@H](CO[C@@H]5O[C@@H](C)[C@H](O)[C@@H](O)[C@H]5O)[C@@H](O)[C@H](O)[C@H]4O)cc3o2)cc1O", "activity change, negative = inhibition": "7.11% (inactive)"}, {"compound": "Cc1c(C)c2c(c(C)c1OC(=O)c1cccnc1)CC[C@@](C)(CCC[C@H](C)CCC[C@H](C)CCCC(C)C)O2", "activity change, negative = inhibition": "-4.65% (inactive)"}, {"compound": "COc1nccnc1NS(=O)(=O)c1ccc(N)cc1", "activity change, negative = inhibition": "13.5% (inactive)"}, {"compound": "Cc1cccc(Nc2ccccc2C(=O)O)c1C", "activity change, negative = inhibition": "-5.92% (inactive)"}, {"compound": "O=C(NCN1CCOCC1)c1cnccn1", "activity change, negative = inhibition": "0.0632% (inactive)"}, {"compound": "C[N+]1(C)CCCC(OC(=O)C(O)(c2ccccc2)c2ccccc2)C1", "note": "(centres undefined)", "activity change, negative = inhibition": "-1.38% (inactive)"}, {"compound": "CCCNC(C)(C)COC(=O)c1ccccc1", "activity change, negative = inhibition": "5.39% (inactive)"}, {"compound": "CN1C(=O)CC(c2ccccc2)C1=O", "note": "(centres undefined)", "activity change, negative = inhibition": "-1.6% (inactive)"}, {"compound": "CC(C)CCCC(C)CCCC(C)CCCCC(C)CCCC(C)CCCC(C)C", "note": "(centres undefined)", "activity change, negative = inhibition": "3.28% (inactive)"}, {"compound": "O=c1[nH]c(=O)n([C@H]2C[C@H](O)[C@@H](CO)O2)cc1I", "activity change, negative = inhibition": "22.5% (inactive)"}, {"compound": "CN[C@@H]1[C@@H](O)[C@@H](O[C@@H]2[C@H](O)[C@H](O[C@H]3OC(CN)=CC[C@H]3N)[C@@H](N)C[C@H]2N)OCC1(C)O", "note": "(some centres undefined)", "activity change, negative = inhibition": "-2.96% (inactive)"}, {"compound": "Nc1ccc(S(=O)(=O)c2ccc(N)cc2)cc1", "activity change, negative = inhibition": "2.14% (inactive)"}, {"compound": "NC(=O)N[C@@H](CCC(=O)O)C(=O)O", "activity change, negative = inhibition": "-0.369% (inactive)"}, {"compound": "CCC(C)(CN(C)C)OC(=O)c1ccccc1", "note": "(centres undefined)", "activity change, negative = inhibition": "-2.9% (inactive)"}, {"compound": "C[C@@H]1O[C@@H](OC[C@H]2O[C@@H](Oc3c(-c4ccc(O)c(O)c4)oc4cc(O)cc(O)c4c3=O)[C@H](O)[C@@H](O)[C@@H]2O)[C@H](O)[C@H](O)[C@H]1O", "activity change, negative = inhibition": "11.8% (inactive)"}, {"compound": "COC(=O)N/N=C/c1c[n+]([O-])c2ccccc2[n+]1[O-]", "activity change, negative = inhibition": "-0.585% (inactive)"}, {"compound": "CCCCCCCCCCOc1cc2c(=O)c(C(=O)OCC)c[nH]c2cc1OCC", "activity change, negative = inhibition": "9.1% [at 4.53 µM] (inactive)"}, {"compound": "CC(C)=CCC/C(C)=C/CO", "activity change, negative = inhibition": "3.63% (inactive)"}, {"compound": "C=CCN1C[C@H](C(=O)N(CCCN(C)C)C(=O)NCC)C[C@@H]2c3cccc4[nH]cc(c34)C[C@H]21", "activity change, negative = inhibition": "9.49% (inactive)"}]}]}
